Compound activity deposited in PubChem BioAssay by National Center for Advancing Translational Sciences (NCATS).
TRHR enhancer – allosteric enhancers of human TRH receptor; P34981; TRHR cells, fluo-8 calcium fluorescence, EC20 TRH enhancement; enhancement, % at 2 µM; hit rate 0.66% among 360,000; AID 493056; in the data active = enhancement above about 30%
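TRHR-expressing cells loaded with fluo-8 calcium dye were read kinetically (ex 480/em 530) during compound addition, then stimulated with an EC20 of TRH (10 nM final). Enhancement of the Gq-mediated intracellular calcium response was scored.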
D1 ag – agonists of human D1 dopamine receptor; P21728; HEK293 T-REx D1 cells, calcium flux, agonist mode; activation, % at 2 µM; hit rate 1% among 360,000; AID 504660
Target sequence (P21728 whole entry, looked up): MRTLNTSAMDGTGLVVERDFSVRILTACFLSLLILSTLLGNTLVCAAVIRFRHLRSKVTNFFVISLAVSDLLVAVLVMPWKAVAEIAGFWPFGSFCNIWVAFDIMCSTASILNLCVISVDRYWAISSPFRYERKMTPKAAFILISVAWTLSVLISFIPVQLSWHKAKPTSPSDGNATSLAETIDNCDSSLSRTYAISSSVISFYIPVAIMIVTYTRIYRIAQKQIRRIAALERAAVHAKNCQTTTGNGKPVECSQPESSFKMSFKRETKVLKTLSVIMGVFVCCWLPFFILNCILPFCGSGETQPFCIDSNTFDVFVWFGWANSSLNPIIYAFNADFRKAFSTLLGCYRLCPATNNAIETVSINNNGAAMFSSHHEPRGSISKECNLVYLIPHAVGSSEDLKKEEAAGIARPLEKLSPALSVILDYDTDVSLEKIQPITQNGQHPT
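Agonism was scored from calcium flux recorded over 180 s (1 read/s) after pintool compound addition, following a 10-cycle baseline. Cells were inducible force-coupled HEK293 TREx D1, plated overnight at 30 C and loaded with no-wash calcium dye.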
D1 antagonist – antagonists of human D1 dopamine receptor; P21728; HEK293 TREx D1 cells, calcium flux, dopamine EC80; stronger effect = lower value; activity change, negative = inhibition, % at 10 µM; hit rate 3.2% among 360,000; AID 504652; in the data active = activity change below about -30%
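After overnight tetracycline induction at 30 C, force-coupled D1 HEK293 cells took up a no-wash calcium dye at room temperature. Compounds were added and monitored 180 s, and the response to EC80 dopamine was then recorded.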
D1 PAM – enhances dopamine response at the human D1 receptor; P21728; HEK293 TREx D1 cells, calcium flux, dopamine EC20 potentiation; potentiation, % at 10 µM; hit rate 0.036% among 360,000; in the data active = potentiation above about 30%
TRHR ag – activates the human TRH receptor; TRHR cells, calcium flux fluo-8, FDSS agonist mode; activation, % at 2 µM; P34981; hit rate 0.18% among 360,000
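Steps: seed TRHR cells overnight; add fluo-8 no-wash Ca dye, RT 30 min–1.5 h; record 10 s baseline; pin-transfer compounds; monitor fluorescence 1 cycle/s for the agonist window. Calcium increases flag candidate agonists.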
Each line names hits and unclear results; the compound was inactive in the other large screens; ! = a repeat was not active. The list is not random: actives were taken first. Their share in the collection is about 4.6%. Cut-off read from the data, not from the text of the source, unless noted: active = activation above about 30%; inactive = the rest.

C#Cc1ccc(CN2CCC(Oc3cc(C(=O)NC4CC4)ccc3OC)CC2)cc1	D1 antagonist -45.0
COc1ccc(N2CC(C(=O)N3CCN(c4ccccc4OC)CC3)CC2=O)cc1 (stereo unspecified)	none
CN(CC(=O)Nc1ccc(N2CCOCC2)cc1)C(=O)c1cccc(Cl)c1Cl	D1 antagonist -36.0
COc1cc(/C=C2\SC(=S)N(NS(=O)(=O)c3ccccc3)C2=O)ccc1O	D1 ag 44.0
O=C(Nc1cc2c3c(c1)CC(=O)N3CCC2)c1ccc(Br)cc1	none
O=C(Cn1c(=O)n(Cc2ccccc2)c(=O)c2sc3ccccc3c21)Nc1ccccc1	none
CCCC[N+](C)(C)CCC(=O)NC(C)(C)CS(=O)(=O)[O-]	D1 antagonist -34
COc1ccc2c(c1)c1c(c(=O)n(-c3ccccc3)c(=O)n1CC(=O)Nc1ccc(C)c(C)c1)n2C	none
Cc1cc(-c2ccccc2)nc(SC(C(=O)O)c2ccccc2)n1 (stereo unspecified)	none
CCOC(=O)N1CCN(C(=O)c2ccc(N3CCCC3=O)cc2)CC1	none
CC(Sc1nnc2ccc3ccccc3n12)C(=O)Nc1ccc(Cl)cc1 (stereo unspecified)	none
COc1ccc([C@H]2CC(=O)C=C(c3cc(OC)ccc3OC)C2)cc1	D1 antagonist -35
CN(C)CCCN(C(=O)c1ccc(Br)s1)c1nc2ccc(F)cc2s1	none
NC1=NC2(CCN(Cc3ccccc3)CC2)n2c(nc3ccccc32)N1	D1 antagonist -43
CSC1=NSC2=NC(=O)/C(=C/c3coc4ccc(O)cc4c3=O)C(=N)N12	D1 ag 168, TRHR ag 68
CCCOC(=O)/C(=C\c1ccc([N+](=O)[O-])o1)NC(=O)c1ccccc1	none
Cc1onc(-c2ccccc2Cl)c1C(=O)Nc1ccc(N2CCOCC2)cc1	D1 antagonist -46
CCC(=O)c1ccc(OCC(O)Cn2nnc3ccccc32)cc1 (stereo unspecified)	none
Cc1ccc(N(CC(=O)N2CCN(c3cccc(C)c3C)CC2)S(=O)(=O)c2c(C)nn(C)c2C)cc1	D1 antagonist -43
Cn1c(SCC(=O)NC2CCCCC2)nnc1-c1cc2cc(Cl)ccc2o1	none
COCCN(Cc1cc2cc3c(cc2nc1Cl)OCO3)C(=O)c1ccc(C)cc1	D1 ag 66
COc1cc(NC(=O)c2cc([N+](=O)[O-])ccc2N2CCOCC2)ccc1NC(=O)c1ccco1	none
COc1ccc(CN2CCN(CCCc3ccccc3)CC2)c(OC)c1	TRHR enhancer 55.4
CC(=O)c1c(C)[nH]c(C(=O)Nc2ccc(Cl)cc2F)c1C	none
COc1ccc(-n2ncc3c(NCCC4=CCCCC4)ncnc32)cc1	none
Cc1c(C)n(Cc2ccc(F)cc2)c2ccc(C(=O)NCCN3CCOCC3)cc12	D1 antagonist -30
O=C(c1ccccc1NS(=O)(=O)c1ccc(Br)cc1)N1CCOCC1	D1 antagonist -33
COc1cc(C(=S)N2CCN(c3cccc(Cl)c3)CC2)ccc1O	D1 antagonist -31
O=C(COc1ccc(Cl)cc1)Nc1ccc(C(=O)NCc2cccnc2)cc1	none
CCOc1ccccc1Cn1c(=O)sc2ccccc21	none
Cc1cc(C)nc(Nc2ncc(O)n2-c2ccc(C)c(C)c2)n1	none
COc1cccc(/C=N/NC(=O)CSc2cccc3cccnc23)c1	none
Cc1ccc(CSc2nnc(-c3cccs3)n2C)cc1	D1 antagonist -40
c1ccc(C2=NN(c3ccccc3)CC2)cc1	none
Nc1ccc(S(=O)(=O)N2CCOCCOCCOCCOCCOCC2)cc1	none
COc1ccc(N=Nc2nc3cc(Br)c(Br)cc3n2C)c(OC)c1	D1 ag 88, TRHR ag 55
O=S(=O)(Nc1ncn[nH]1)c1ccc2ccccc2c1	none
CCc1ccccc1NC(=O)CN(c1ccccc1)S(=O)(=O)c1ccsc1C(=O)OC	none
Cc1ccc(NS(=O)(=O)c2ccc3[nH]c4c(c3c2)CCCCC4)cc1	none
COC(=O)c1ccccc1NC(=O)CN1CCC(C(=O)c2ccc3c(c2)OCCO3)CC1	D1 antagonist -32
CN(C)S(=O)(=O)Oc1ccsc1C(=O)Nc1ccc(Cl)c(Cl)c1	D1 ag 35.6, D1 antagonist -55.4
CCOc1ccc(NC(=O)CSc2nnc3c(C)cc4ccccc4n23)cc1	none
CCc1ccc(CNC(=O)c2ccc3nc(SCc4ccc(F)cc4)n(C)c3c2)cc1	D1 ag 40
CN(C)CCCNC(=S)Nc1ccc(-c2ccccc2)cc1	D1 ag 34
CCc1ccc(C(=O)c2cn(Cc3ccccc3)c3cc(OC)c(OC)cc3c2=O)cc1	none
Cc1ccc2cc(C#N)c(NCc3ccccc3)nc2c1	D1 antagonist -33
Cc1cccc(C2C=C(c3ccc(F)cc3)Nc3nc4ccccc4n32)c1 (stereo unspecified)	none
COc1ccc(NC(=O)c2cc3c(-c4ccccc4F)nn(C)c3s2)c(OC)c1	none
O=C(Cc1ccccc1)NNc1ccc2ccccc2c1	D1 antagonist -49
CCOc1ccc(-c2nc(CSCC(=O)NCc3ccc(C)cc3)c(C)o2)cc1	none
S=C(NCc1ccc2c(c1)OCO2)NC1CCN(Cc2ccccc2)CC1	D1 ag 37.9
CN(Cc1ccc(OCC(O)CN(C)Cc2ccccc2)cc1)Cc1nccn1C (stereo unspecified)	none
O=C(NCCO)C(=O)Nc1c2c(nn1-c1ccc(F)cc1)CSC2	none (no result: D1 antagonist)
CC(=O)Nc1ccc2nc(SCCOc3ccccc3)sc2c1	none
COc1cc(OC)cc(C(=O)Nc2ccccc2N2CCOCC2)c1	none
COc1ccc(Br)cc1CN1C(=O)NC2(CCCCCC2)C1=O	D1 ag 30.5, D1 antagonist -32.7 (no result: D1 PAM)
Cc1cc2c(s1)c1cnn(Cc3ccc(OC(F)F)cc3)c(=O)c1n2C	none
CCN1CCc2nc3sc(C(=O)c4ccc(F)cc4)c(N)c3cc2C1	D1 ag 30.3
COc1ccc(Cl)cc1Nc1ncnc2c1c(-c1ccccc1)cn2-c1ccccc1	D1 antagonist -58
CC(C)(C)C(=O)NC(=S)NNC(=O)c1ccc(Cl)cc1Cl	D1 ag 397.1, TRHR ag 102.1
